The values below come from PMC4336329 (PLoS ONE, 2015).

Each structure is given as a SMILES string. In all, about 310,000 compounds went through this assay and about 14,000 (4.5%) showed an effect of 50% or more. Effects have a minus sign here. The entries come from a sample that favours strong results as a whole.
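Further: peak tail current of the secondary pulse compared with the same well before compound.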

The target in this assay is human ether-à-go-go-related gene (hERG) potassium channel (human, UniProt Q12809). Briefly: primary screen, population patch clamp on CHO cells stably expressing hERG; higher = less effect of the substance.
human ether-à-go-go-related gene (hERG) potassium channel, sequence (Q12809 whole entry, looked up): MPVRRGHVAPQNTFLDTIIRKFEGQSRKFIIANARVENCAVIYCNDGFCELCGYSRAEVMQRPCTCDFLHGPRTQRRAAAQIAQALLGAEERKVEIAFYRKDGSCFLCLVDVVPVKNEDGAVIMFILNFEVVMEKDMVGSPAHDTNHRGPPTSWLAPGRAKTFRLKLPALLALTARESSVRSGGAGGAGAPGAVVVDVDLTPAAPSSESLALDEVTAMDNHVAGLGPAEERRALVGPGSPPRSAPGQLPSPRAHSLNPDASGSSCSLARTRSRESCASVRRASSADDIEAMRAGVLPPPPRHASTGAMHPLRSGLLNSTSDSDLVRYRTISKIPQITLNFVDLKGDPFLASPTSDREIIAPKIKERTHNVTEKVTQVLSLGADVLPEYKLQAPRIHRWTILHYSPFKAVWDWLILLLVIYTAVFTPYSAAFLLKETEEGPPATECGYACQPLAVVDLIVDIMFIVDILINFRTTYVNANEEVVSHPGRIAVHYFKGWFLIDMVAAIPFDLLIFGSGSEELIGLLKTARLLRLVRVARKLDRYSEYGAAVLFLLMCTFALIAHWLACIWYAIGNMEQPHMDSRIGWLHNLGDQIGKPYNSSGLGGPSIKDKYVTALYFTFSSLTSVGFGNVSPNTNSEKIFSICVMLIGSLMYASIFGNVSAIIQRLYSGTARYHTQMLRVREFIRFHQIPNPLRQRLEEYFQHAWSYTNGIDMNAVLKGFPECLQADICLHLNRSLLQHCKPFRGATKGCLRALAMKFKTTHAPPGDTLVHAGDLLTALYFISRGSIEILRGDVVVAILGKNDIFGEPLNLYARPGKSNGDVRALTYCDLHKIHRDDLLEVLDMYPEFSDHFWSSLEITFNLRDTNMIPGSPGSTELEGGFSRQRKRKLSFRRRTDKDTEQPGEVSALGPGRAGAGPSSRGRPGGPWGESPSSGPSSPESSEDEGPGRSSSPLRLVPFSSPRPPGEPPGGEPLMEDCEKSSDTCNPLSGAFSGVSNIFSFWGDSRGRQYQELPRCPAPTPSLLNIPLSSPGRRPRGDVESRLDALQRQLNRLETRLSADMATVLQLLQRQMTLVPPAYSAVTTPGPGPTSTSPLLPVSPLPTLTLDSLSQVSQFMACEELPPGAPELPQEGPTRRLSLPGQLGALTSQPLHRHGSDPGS
For `CCN(c1ccccc1)S(=O)(=O)c1ccc(C(=O)N(CCCN(C)C)c2nc3cc4c(cc3s2)OCO4)cc1.Cl`, the “hERG current change (%, negative = inhibition) at 10uM” value was -57.4%.
Take `CSc1ccc(C(=O)C2CCCN(C(=O)CCCn3cncn3)C2)cc1` (stereo not drawn): the “hERG current change (%, negative = inhibition) at 10uM” value turned out to be -40.5%.
As for `O=C(CCC(=O)N1CCN(c2cccc(Cl)c2)CC1)c1cccs1`, the “hERG current change (%, negative = inhibition) at 10uM” value is -56.8%.
As to `CC1(C)CC(=O)C(N=Nc2ccc(OC(F)F)cc2)=C(O)C1`, the “hERG current change (%, negative = inhibition) at 10uM” value was -57.6%.
With `O=C1N=C(c2ccccc2)S/C1=C\c1cccs1`, the “hERG current change (%, negative = inhibition) at 10uM” value is given as 5.19%.
For `COc1ccc(COC(=O)Nc2cn(C)nc2C(F)(F)F)cc1`, the “hERG current change (%, negative = inhibition) at 10uM” value is recorded as -7.76%.
For the molecule `O=C(CCc1nnc2ccc(NCc3ccco3)nn12)N1CCN(c2ccc(F)cc2)CC1`, the “hERG current change (%, negative = inhibition) at 10uM” value is recorded as -46.7%.
On to `COc1ccc2c(COC(=O)CNC(=O)C34CC5CC(CC(C5)C3)C4)cc(=O)oc2c1`, for which the “hERG current change (%, negative = inhibition) at 10uM” value was -31.4%.
As for `COc1ccc(C2(C)NC(=O)N(CC3CCCCC3)C2=O)cc1` (stereo not drawn), the “hERG current change (%, negative = inhibition) at 10uM” value worked out at 9.8%.
For `CCN1CCN(CCCNC(=O)C(=O)c2c(C)[nH]c3ccccc23)CC1`, the “hERG current change (%, negative = inhibition) at 10uM” value is reported as 3.67%.
Take `Cc1cc(C)n(CCOc2ccc(Br)cc2)n1`: the “hERG current change (%, negative = inhibition) at 10uM” value is on record as 1.08%.
For `CS(=O)(=O)Nc1ccc(C(=O)N2CCCC2)cc1`, the “hERG current change (%, negative = inhibition) at 10uM” value came out at -7.75%.
As to `O=C(c1ccc(Br)o1)N1CCN(CCc2ccncc2)CC1`, the “hERG current change (%, negative = inhibition) at 10uM” value is on record as -69.8%.
The same measure for `CCOC(=O)c1c(CN2CCN(CCO)CC2)n(-c2ccccc2)c2cc(Br)c(O)cc12`: -68.2%; for `Cc1cc(-c2cccs2)c2c(n1)sc1c(=O)[nH]c(=O)[nH]c12`: 5.3%.
In the case of `CC(=O)N1CCN(C(=O)c2ccc(-c3ccccc3Cl)o2)CC1`, the “hERG current change (%, negative = inhibition) at 10uM” value amounted to -20%.
As to `Cc1ccc(C(CNS(=O)(=O)c2ccc(C)cc2)N2CCN(C)CC2)cc1` (stereo not drawn), the “hERG current change (%, negative = inhibition) at 10uM” value is reported as -62.8%.
On to `O=C(O)CCC(=O)N1CCN(S(=O)(=O)c2ccc3ccccc3c2)CC1`, for which the “hERG current change (%, negative = inhibition) at 10uM” value is on record as 25.6%.
For `COC(=O)[C@H](CC(C)C)NC(=O)Nc1ccccc1F`, the “hERG current change (%, negative = inhibition) at 10uM” value amounted to 16.6%.
For `O=C(CSc1nnc(-c2cccs2)n1-c1ccccc1)NCc1ccc2c(c1)OCO2`, the “hERG current change (%, negative = inhibition) at 10uM” value was -43.7%.
With `COc1ccc(NC(=O)N(CCCN(C)C)Cc2cc3cc(OC)ccc3[nH]c2=O)cc1`, the “hERG current change (%, negative = inhibition) at 10uM” value amounted to -38.5%.
Regarding `COc1ccc(CN2CCN(Cc3ccc(C)cc3)C(CCO)C2)cc1OC` (stereo not drawn), the “hERG current change (%, negative = inhibition) at 10uM” value is -54.3%.
Regarding `O=C(c1ccccc1Cc1ccccc1)N1CCN(S(=O)(=O)c2ccccc2)CC1`, the “hERG current change (%, negative = inhibition) at 10uM” value is listed as -6.88%.
As for `COc1ccc(C(CNS(=O)(=O)c2ccc(F)cc2)N2CCN(C)CC2)cc1` (stereo not drawn), the “hERG current change (%, negative = inhibition) at 10uM” value is listed as -32.5%.
On to `O=C(c1cccc(-c2ccc(O)cc2)c1)N1CCN(c2ccc(F)cc2)CC1`, for which the “hERG current change (%, negative = inhibition) at 10uM” value is on record as 23.3%.
On to `CCOC(=O)c1c(NC(=O)CSc2nnc(CNC(=O)c3ccco3)n2C)sc2c1CCC2`, for which the “hERG current change (%, negative = inhibition) at 10uM” value is -50.1%.
As to `Cc1ccc(C)c(OCCCCN2CCCCC2)c1.O=C(O)C(=O)O`, the “hERG current change (%, negative = inhibition) at 10uM” value is reported as -42.1%.
On to `O=C(CCn1c(=O)[nH]c2ccsc2c1=O)N1CCN(c2cccc(Cl)c2)CC1`, for which the “hERG current change (%, negative = inhibition) at 10uM” value is given as -52.3%.
The same measure for `CCOC(=O)c1cc2oc(C)cc2n1CC(=O)OC1CCCCC1`: -5.5%; for `CCCOc1ccc(/C=N/NC(=S)Nc2ccccc2[N+](=O)[O-])c(O)c1`: 24.3%.
As to `O=C(c1cc2c(s1)-c1ccccc1OC2)N1CCCC1`, the “hERG current change (%, negative = inhibition) at 10uM” value is reported as -4.69%.
Consider `O=C(Nc1ccc(C(=O)N2CCN(c3ccccc3)CC2)cc1)C1=CSCCO1`, for which the “hERG current change (%, negative = inhibition) at 10uM” value is recorded as -39.8%.
In the case of `CCOc1ccc(N(CC(=O)NCc2ccc(C)cc2)S(=O)(=O)c2c(C)[nH]c(=O)[nH]c2=O)cc1`, the “hERG current change (%, negative = inhibition) at 10uM” value is 6.73%.
In the case of `CC(C)=CCN1CCN(Cc2cccn2-c2nccs2)CC1CCO` (stereo not drawn) it was -34.1%; in that of `CCN(Cc1nc2cc(Cl)ccc2c(=O)[nH]1)C(=O)c1cccc(OCc2c(C)noc2C)c1`, -57.4%.
`O=S(=O)(Cc1cccc(C(F)(F)F)c1)c1ncn[nH]1`: the “hERG current change (%, negative = inhibition) at 10uM” value worked out at 17.9%.
As to `CC(O)CN1CC(O)=C(c2nc3ccccc3s2)C1=N` (stereo not drawn), the “hERG current change (%, negative = inhibition) at 10uM” value is given as 3.89%.
As to `Cc1cc(-c2cccs2)c2c(N)c(C(=O)c3ccc4c(c3)OCO4)sc2n1`, the “hERG current change (%, negative = inhibition) at 10uM” value was found to be 5.2%.
The same measure for `Cc1ccc(SCC(=O)NC(C)(C)C)cc1`: -8.22%; for `Cc1cc(NC(=O)c2cccc(Oc3ccccc3)c2)n[nH]1`: 1.16%.
On to `Cc1ccc(Cn2nnc3c(=O)[nH]c(C4CCCN(S(=O)(=O)c5ccccc5F)C4)nc32)cc1` (stereo not drawn), for which the “hERG current change (%, negative = inhibition) at 10uM” value is reported as 12.2%.
The same measure for `CC(=O)c1ccc(NC(=O)C2CCCN(C(=O)c3ccc(Cl)cc3)C2)cc1` (stereo not drawn): -29.7%; for `CCOC(=O)Nc1ccc2c(c1)N(C(=O)CCN(CC)CC)c1ccccc1CC2`: -50.3%; for `CCOC(=O)c1cnc2ccc(C(=O)OC)cc2c1Nc1ccc(C(=O)O)cc1.Cl`: 5.66%.
With `COc1ccc(C(=O)N2CCC(O)(c3ccc(Cl)cc3)CC2)cc1OC`, the “hERG current change (%, negative = inhibition) at 10uM” value is recorded as -51.9%.
With `Cc1cc(C(=O)N2CCN(c3ncccn3)CC2)sc1-c1ccccc1`, the “hERG current change (%, negative = inhibition) at 10uM” value was -3.34%.
With `O=C(NCc1ccc(Cl)cc1Cl)Nc1ccccc1`, the “hERG current change (%, negative = inhibition) at 10uM” value was 2.75%.
In the case of `CCN(CC)Cc1cc2ccccc2c2c1COC2` it was -44.1%.
